Source: PubChem BioAssay AID939 (National Center for Advancing Translational Sciences (NCATS), 2007)
Results filed as inconclusive are left out.

assay: Confirmation Concentration-Response Assay for Agonists of the Thyroid Stimulating Hormone Receptor; details: HEK293 TSHR-CNG cells, membrane potential dye, cAMP; measured here: parental HEK293 counter-screen max; also: reference of the scale not given here
Outline: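 A cyclic nucleotide gated channel serves as cAMP sensor in HEK 293 cells stably carrying TSHR, with depolarization detected by fluorescent dye at 590 nm after 30 min compound. Parental cells lacking TSHR run alongside.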

Q: With `CN1C(=O)C2C=CC1C1C(=O)N(c3ccccc3)C(=O)C21` (configuration not stated) as the compound, how does the max response read?
A: 2.29%

Q: With `CCC(C)(C)n1nnnc1CN(Cc1ccco1)Cc1cc2cc3c(cc2[nH]c1=O)OCO3` as the compound, how does the max response read?
A: -12.1%

Q: For `COc1cccc(C2CC(c3ccccc3OC)n3nc(N)nc3N2)c1` (configuration not stated), which max response is on record?
A: 6.01%

Q: With `Cc1ccc(N(CC(=O)NCc2ccco2)S(=O)(=O)c2ccccc2)cc1` as the compound, how does the max response read?
A: -6.79%

Q: For `Cc1ccc(S(=O)(=O)N2CCC(C(=O)NCCCN3CCCCCC3)CC2)cc1`, which max response is on record?
A: -4.36%

Q: For `COc1ccc(-c2ccc(-c3noc(C)n3)c(OC)n2)cc1`, which max response is on record?
A: 8.55%

Q: Which max response does the source give for `CCOC(=O)N1CCC(NC(=O)c2ccc(CNS(=O)(=O)c3ccc(F)cc3)cc2)CC1` here?
A: 8.37%

Q: With `Cc1occc1-c1nnc(SCC(=O)NCc2ccc3c(c2)OCO3)n1CC(C)C` as the compound, how does the max response read?
A: 9.78%

Q: For `CCN(c1ccccc1)S(=O)(=O)c1ccc(Oc2ccc(-n3ccnc3)cc2)nc1`, which max response is on record?
A: -1.61%

Q: Which max response does the source give for `COc1ccc(S(=O)(=O)NCCC(=O)NCc2ccc(F)cc2)cc1` here?
A: -8.89%

Q: For `Cc1ccccc1-n1nc(C)c2cc(C(=O)N3CCN(S(=O)(=O)c4ccc(F)cc4)CC3)sc21`, which max response is on record?
A: -1.22%

Q: With `CC(C)CC(=O)Nc1cccc(-c2cn3ccsc3n2)c1` as the compound, how does the max response read?
A: -8.65%
